In paper PMC7862700, “An all-to-all approach to the identification of sequence-specific readers for epigenetic DNA modifications on cytosine” one finds binding signal data, which are given here for one sequence.

Holding throughout (test): DAPPL (digital affinity profiling via proximity ligation, sequencing); 10 mM Tris-HCl pH 7.5, 50 mM NaCl, 1 mM DTT, 4% glycerol, room temperature, 30 min; GST-TFs on glutathione beads, 16-mer random dsDNA library, 0.1% formaldehyde crosslink after washing; high values mean tight binding
One assay addresses T1, FEV (Homo sapiens, UniProt Q99581 1-238).
T1 sequence: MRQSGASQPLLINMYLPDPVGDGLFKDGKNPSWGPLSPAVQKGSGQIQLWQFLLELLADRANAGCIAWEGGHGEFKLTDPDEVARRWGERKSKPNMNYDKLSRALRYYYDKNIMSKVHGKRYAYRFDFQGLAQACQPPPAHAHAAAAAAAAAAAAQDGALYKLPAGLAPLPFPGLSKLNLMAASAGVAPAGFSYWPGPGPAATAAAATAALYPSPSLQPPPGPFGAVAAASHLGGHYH
The settings on record: protein: recombinant; tags: N-terminal GST; dsDNA, one strand shown. An outline of the steps: (§1)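 After expression in yeast as GST fusions, human transcription factors were bound to glutathione beads, DNA-barcoded and mixed with a tag-only sample. The pools were incubated with 200 nmole of a 16-mer random double-stranded DNA library in Tris/NaCl/DTT/glycerol buffer (30 min, room temperature), washed and crosslinked with 0.1% formaldehyde. Proximity ligation with BsaI/T4 ligase ran for 1 h at 37 °C, before PCR amplification and sequencing on an Illumina NextSeq500. Binding signal is a hexamer's read frequency for a factor divided by its frequency for the tag-only sample.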

The target in another assay is ETV5 (Homo sapiens, UniProt P41161 1-510). To be noted: protein: recombinant; tags: N-terminal GST; dsDNA, one strand shown. Put shortly:
as §1

A further assay has as its target HSF1 (Homo sapiens, UniProt Q00613 1-529). To be noted: protein: recombinant; tags: N-terminal GST; chain copies: 3; dsDNA, one strand shown. An outline of the steps: as §1
A further assay deals with T2, SPIC (Homo sapiens, UniProt Q8N5J4 1-248).
T2 sequence: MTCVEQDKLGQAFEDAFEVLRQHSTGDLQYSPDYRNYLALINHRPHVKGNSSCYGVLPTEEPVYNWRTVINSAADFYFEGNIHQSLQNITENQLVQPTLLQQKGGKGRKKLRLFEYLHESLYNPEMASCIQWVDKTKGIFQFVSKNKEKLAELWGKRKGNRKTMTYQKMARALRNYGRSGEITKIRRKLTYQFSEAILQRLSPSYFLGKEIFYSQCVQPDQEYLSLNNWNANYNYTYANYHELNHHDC
To be noted: protein: recombinant; tags: N-terminal GST; dsDNA, one strand shown. An outline of the steps:
as §1

Another assay concerns the target ELF4 (Homo sapiens, UniProt Q99607 1-663). The settings on record: protein: recombinant; tags: N-terminal GST; dsDNA, one strand shown. Put shortly:
as §1

Another assay deals with T3, ELK4 (Homo sapiens, UniProt P28324-2 1-405).
T3 sequence: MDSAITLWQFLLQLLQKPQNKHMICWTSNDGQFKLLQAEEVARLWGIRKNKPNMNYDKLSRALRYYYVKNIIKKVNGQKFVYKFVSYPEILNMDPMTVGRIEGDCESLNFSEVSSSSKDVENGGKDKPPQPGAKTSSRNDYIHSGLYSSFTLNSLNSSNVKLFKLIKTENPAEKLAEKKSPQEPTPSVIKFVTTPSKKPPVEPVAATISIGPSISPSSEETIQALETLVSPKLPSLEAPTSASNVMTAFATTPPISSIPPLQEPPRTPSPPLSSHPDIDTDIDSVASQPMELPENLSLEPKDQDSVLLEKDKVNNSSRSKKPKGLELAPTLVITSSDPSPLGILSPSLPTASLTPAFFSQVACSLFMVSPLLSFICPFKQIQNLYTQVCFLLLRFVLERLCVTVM
The settings on record: protein: recombinant; tags: N-terminal GST; dsDNA, one strand shown. Put shortly:
as §1

For another assay, the target named is T4, ETV2 (Homo sapiens, UniProt O00321 1-342).
T4 sequence: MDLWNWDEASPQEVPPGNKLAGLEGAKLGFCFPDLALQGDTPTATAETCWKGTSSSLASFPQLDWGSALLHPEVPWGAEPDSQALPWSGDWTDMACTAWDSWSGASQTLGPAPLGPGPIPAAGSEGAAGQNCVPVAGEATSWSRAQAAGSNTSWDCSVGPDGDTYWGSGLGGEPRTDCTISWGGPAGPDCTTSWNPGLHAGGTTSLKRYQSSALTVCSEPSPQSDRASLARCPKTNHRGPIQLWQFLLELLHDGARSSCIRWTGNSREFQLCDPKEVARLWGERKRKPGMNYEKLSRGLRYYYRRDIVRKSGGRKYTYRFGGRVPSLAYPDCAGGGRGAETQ
The settings on record: protein: recombinant; tags: N-terminal GST; dsDNA, one strand shown. An outline of the steps:
as §1

In another assay the target is T5, ELF3 (Homo sapiens, UniProt P78545 1-371).
T5 sequence: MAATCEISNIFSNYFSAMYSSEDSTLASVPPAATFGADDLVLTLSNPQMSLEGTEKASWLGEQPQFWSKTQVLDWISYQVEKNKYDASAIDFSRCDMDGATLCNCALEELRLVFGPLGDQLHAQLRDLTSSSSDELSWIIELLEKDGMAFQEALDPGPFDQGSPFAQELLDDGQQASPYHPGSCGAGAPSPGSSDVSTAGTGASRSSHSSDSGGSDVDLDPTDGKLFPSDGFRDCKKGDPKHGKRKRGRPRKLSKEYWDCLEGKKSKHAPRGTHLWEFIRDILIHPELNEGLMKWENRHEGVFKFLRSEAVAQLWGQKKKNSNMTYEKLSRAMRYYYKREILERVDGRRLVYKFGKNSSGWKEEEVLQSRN
To be noted: protein: recombinant; tags: N-terminal GST; dsDNA, one strand shown. Put shortly: as §1

Another assay deals with CRX (Homo sapiens, UniProt O43186 1-299). The settings on record: protein: recombinant; tags: N-terminal GST; dsDNA, one strand shown. Put shortly: as §1
Chain of CRX (O43186 whole entry): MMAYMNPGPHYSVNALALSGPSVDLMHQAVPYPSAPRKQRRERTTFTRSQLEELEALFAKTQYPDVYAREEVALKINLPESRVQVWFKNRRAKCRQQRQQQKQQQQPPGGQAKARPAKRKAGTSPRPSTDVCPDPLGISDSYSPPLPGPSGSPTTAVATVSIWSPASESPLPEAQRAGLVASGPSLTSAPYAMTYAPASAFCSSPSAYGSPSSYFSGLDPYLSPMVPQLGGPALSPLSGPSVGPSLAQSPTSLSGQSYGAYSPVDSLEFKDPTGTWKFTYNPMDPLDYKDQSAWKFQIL
The target of a further assay is ETV1 (Homo sapiens, UniProt P50549 1-477). The settings on record: protein: recombinant; tags: N-terminal GST; dsDNA, one strand shown. Put shortly: as §1
Chain of ETV1 (P50549 whole entry): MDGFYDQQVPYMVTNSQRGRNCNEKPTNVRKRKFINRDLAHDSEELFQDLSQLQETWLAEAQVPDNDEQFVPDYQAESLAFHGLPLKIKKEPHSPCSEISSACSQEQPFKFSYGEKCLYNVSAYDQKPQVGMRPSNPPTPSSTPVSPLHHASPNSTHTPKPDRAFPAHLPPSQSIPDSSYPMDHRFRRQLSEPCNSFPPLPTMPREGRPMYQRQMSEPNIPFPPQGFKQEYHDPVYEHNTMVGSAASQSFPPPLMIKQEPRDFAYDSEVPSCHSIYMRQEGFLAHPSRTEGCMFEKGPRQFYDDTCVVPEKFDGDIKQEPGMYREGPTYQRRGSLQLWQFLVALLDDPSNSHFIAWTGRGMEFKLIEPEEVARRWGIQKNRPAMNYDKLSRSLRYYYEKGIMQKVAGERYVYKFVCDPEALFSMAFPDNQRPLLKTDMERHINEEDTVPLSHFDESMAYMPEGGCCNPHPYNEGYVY
Another assay has as its target T6, ERF (Homo sapiens, UniProt P50548 1-548).
T6 sequence: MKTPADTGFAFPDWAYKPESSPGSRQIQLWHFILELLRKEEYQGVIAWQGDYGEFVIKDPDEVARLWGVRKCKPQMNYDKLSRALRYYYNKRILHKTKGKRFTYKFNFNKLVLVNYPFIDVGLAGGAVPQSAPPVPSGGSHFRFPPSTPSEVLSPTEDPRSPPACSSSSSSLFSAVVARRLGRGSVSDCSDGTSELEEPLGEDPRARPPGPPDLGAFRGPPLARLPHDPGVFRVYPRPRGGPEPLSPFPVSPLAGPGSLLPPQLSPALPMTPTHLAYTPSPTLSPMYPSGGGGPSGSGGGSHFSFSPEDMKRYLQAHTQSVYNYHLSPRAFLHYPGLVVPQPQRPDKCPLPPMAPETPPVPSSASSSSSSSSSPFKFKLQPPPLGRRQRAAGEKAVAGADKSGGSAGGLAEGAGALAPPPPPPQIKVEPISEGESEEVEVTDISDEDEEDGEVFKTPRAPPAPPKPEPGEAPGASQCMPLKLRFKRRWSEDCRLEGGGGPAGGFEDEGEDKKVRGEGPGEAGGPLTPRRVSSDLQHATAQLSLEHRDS
To be noted: protein: recombinant; tags: N-terminal GST; dsDNA, one strand shown. An outline of the steps:
as §1

The target of another assay is T7, ETV3L (Homo sapiens, UniProt Q6ZN32 1-361).
T7 sequence: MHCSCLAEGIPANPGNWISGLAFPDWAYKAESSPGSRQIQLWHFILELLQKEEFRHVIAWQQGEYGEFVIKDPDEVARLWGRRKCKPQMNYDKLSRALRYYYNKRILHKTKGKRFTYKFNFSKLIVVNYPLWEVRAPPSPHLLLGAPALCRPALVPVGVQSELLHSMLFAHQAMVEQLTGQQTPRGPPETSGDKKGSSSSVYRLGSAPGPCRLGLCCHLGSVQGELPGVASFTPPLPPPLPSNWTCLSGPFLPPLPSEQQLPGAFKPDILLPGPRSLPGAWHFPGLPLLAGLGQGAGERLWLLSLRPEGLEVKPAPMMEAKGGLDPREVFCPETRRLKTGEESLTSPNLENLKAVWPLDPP
To be noted: protein: recombinant; tags: N-terminal GST; dsDNA, one strand shown. Put shortly: as §1

For the next assay, the target named is T8, ETS2 (Homo sapiens, UniProt P15036 1-469).
T8 sequence: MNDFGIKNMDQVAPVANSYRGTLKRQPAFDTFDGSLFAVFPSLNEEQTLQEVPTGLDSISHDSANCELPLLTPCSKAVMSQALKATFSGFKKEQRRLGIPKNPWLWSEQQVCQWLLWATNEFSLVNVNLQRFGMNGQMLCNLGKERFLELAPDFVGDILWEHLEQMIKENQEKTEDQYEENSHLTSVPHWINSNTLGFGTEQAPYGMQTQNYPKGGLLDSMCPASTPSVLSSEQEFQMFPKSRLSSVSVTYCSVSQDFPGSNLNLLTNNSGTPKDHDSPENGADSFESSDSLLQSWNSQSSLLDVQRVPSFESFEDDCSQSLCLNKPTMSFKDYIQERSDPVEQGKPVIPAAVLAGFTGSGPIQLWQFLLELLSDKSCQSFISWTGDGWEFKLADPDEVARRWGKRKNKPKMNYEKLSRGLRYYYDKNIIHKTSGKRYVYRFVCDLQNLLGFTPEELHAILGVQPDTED
The settings on record: protein: recombinant; tags: N-terminal GST; dsDNA, one strand shown. An outline of the steps:
as §1

A further assay deals with T9, SPDEF (Homo sapiens, UniProt O95238 1-335).
T9 sequence: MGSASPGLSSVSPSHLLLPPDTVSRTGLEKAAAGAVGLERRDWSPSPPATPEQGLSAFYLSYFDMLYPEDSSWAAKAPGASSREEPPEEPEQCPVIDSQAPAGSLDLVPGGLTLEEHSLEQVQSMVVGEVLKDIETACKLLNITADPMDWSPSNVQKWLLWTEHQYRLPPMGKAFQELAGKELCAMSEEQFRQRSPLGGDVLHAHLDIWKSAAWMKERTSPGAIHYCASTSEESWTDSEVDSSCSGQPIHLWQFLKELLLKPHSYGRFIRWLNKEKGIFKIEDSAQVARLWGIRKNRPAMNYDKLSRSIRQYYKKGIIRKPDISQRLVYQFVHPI
To be noted: protein: recombinant; tags: N-terminal GST; dsDNA, one strand shown. An outline of the steps:
as §1

The target of another assay is T10, ETV7 (Homo sapiens, UniProt Q9Y603 1-341).
T10 sequence: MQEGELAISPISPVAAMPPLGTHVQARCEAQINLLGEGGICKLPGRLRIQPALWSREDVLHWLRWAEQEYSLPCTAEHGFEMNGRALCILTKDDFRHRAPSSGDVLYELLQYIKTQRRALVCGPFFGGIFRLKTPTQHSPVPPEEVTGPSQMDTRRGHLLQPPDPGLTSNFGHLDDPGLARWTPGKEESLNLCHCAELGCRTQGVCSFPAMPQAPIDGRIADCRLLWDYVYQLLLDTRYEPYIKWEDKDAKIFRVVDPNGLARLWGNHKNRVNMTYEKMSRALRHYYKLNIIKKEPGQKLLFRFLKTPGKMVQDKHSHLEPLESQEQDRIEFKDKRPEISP
The settings on record: protein: recombinant; tags: N-terminal GST; dsDNA, one strand shown. An outline of the steps: as §1

Another assay deals with T11, ELF5 (Homo sapiens, UniProt Q9UKW6-2 1-255).
T11 sequence: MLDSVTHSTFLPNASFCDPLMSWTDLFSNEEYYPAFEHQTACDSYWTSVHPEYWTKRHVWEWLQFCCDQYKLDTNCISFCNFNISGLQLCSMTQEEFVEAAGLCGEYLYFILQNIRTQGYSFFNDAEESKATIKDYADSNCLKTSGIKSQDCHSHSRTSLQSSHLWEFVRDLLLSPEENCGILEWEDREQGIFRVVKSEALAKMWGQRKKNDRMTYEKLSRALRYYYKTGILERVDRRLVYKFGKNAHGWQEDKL
To be noted: protein: recombinant; tags: N-terminal GST; dsDNA, one strand shown. Put shortly: as §1

A further assay concerns the target T12, ETV3 (Homo sapiens, UniProt P41162-2 1-143).
T12 sequence: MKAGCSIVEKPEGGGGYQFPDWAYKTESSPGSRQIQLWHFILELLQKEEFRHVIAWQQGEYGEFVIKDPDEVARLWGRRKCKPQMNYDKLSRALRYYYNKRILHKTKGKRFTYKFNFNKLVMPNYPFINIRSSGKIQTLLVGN
The settings on record: protein: recombinant; tags: N-terminal GST; dsDNA, one strand shown. An outline of the steps: as §1

The target in another assay is ETV6 (Homo sapiens, UniProt P41212 1-452). The settings on record: protein: recombinant; tags: N-terminal GST; dsDNA, one strand shown. An outline of the steps:
as §1

Chain of ETV5 (P41161 whole entry): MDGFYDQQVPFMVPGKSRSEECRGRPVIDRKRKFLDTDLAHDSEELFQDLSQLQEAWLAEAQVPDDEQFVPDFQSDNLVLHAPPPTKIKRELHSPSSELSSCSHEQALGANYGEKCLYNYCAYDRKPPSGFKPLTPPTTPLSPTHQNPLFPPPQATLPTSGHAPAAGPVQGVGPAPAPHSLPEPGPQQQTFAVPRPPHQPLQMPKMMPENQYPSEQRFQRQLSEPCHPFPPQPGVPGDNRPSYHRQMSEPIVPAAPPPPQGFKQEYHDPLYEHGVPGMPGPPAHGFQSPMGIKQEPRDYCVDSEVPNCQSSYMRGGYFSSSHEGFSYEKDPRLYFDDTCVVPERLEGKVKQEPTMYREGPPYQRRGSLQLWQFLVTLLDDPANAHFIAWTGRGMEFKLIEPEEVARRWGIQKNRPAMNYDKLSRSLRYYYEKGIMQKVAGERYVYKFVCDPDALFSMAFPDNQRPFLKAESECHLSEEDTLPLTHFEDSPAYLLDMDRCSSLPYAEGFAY
Chain of HSF1 (Q00613 whole entry): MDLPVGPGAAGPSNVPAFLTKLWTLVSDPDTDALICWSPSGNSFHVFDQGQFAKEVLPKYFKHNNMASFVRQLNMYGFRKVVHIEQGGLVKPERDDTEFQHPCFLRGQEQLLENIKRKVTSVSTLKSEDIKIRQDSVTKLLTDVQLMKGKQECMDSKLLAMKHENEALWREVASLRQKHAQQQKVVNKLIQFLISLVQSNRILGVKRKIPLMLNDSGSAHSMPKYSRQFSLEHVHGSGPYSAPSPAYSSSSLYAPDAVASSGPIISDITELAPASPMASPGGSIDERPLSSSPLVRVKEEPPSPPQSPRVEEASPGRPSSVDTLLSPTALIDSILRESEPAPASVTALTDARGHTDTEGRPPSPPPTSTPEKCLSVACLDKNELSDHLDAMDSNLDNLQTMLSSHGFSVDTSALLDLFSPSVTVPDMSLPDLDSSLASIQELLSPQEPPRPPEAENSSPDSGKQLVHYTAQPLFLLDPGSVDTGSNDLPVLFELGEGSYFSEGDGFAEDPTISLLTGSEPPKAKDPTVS
Chain of ETV6 (P41212 whole entry): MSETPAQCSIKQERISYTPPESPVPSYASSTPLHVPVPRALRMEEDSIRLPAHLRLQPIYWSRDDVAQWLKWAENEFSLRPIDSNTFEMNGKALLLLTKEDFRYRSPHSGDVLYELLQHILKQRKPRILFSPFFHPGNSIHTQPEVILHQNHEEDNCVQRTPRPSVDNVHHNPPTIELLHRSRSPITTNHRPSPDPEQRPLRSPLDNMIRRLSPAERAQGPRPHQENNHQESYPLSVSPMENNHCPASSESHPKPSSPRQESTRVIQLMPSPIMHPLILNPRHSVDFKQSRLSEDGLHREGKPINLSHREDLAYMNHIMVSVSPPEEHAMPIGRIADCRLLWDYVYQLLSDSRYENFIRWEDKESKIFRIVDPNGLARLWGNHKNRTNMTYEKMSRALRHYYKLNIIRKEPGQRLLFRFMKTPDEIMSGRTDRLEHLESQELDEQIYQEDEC
Chain of ELF4 (Q99607 whole entry): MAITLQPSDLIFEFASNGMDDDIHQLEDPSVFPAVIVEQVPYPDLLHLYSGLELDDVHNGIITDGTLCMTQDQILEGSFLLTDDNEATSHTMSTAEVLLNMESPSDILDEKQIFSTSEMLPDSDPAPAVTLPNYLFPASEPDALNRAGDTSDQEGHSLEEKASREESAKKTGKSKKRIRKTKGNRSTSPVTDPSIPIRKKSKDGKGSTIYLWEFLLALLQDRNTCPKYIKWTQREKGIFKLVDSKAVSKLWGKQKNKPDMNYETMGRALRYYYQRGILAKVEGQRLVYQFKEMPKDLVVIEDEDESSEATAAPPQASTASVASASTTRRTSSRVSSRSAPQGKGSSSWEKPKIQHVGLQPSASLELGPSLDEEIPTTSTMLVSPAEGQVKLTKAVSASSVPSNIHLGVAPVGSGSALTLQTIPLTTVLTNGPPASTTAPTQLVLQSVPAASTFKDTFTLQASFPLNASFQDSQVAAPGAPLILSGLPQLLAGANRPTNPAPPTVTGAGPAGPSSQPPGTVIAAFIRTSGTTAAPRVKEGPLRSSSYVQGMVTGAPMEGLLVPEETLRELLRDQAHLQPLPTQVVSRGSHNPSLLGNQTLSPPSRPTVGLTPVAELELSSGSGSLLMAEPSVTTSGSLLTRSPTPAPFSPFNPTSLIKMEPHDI

On to ACGTTC, for which the binding signal with FEV was 1.3 fold enrichment (6-mer frequency, TF over GST control); with ETV5, 1.27 fold enrichment (6-mer frequency, TF over GST control); in the assay with HSF1, 1.94 fold enrichment (6-mer frequency, TF over GST control); in the assay with SPIC, 1.21 fold enrichment (6-mer frequency, TF over GST control); with ELF4 it was 1.42 fold enrichment (6-mer frequency, TF over GST control); in the assay with ELK4 it was 1.29 fold enrichment (6-mer frequency, TF over GST control). The binding signal with ETV2 is 1.25 fold enrichment (6-mer frequency, TF over GST control); in the assay with ELF3, 1.25 fold enrichment (6-mer frequency, TF over GST control); in the assay with CRX, 1.28 fold enrichment (6-mer frequency, TF over GST control); with ETV1, 1.28 fold enrichment (6-mer frequency, TF over GST control); with ERF, 1.28 fold enrichment (6-mer frequency, TF over GST control); with ETV3L it was 1.42 fold enrichment (6-mer frequency, TF over GST control). Besides, the binding signal is 1.3 fold enrichment (6-mer frequency, TF over GST control) with ETS2; 1.21 fold enrichment (6-mer frequency, TF over GST control) in the assay with SPDEF; 1.42 fold enrichment (6-mer frequency, TF over GST control) in the assay with ETV7; 1.42 fold enrichment (6-mer frequency, TF over GST control) in the assay with ELF5; 1.18 fold enrichment (6-mer frequency, TF over GST control) in the assay with ETV3; 1.36 fold enrichment (6-mer frequency, TF over GST control) with ETV6.
